Molecules are shown by their SMILES. Screen size: about 16,000 compounds; about 2,600 (16%) were called active. Roughly 20% stayed inconclusive and do not appear here. Calls follow the shape of the dose curve; as a rule, active = well fitted curve in the direction sought with a large enough effect; inconclusive = small, poorly fitted or top-dose-only effect, or effect the other way; inactive = no such curve, though single readings can be large or run the other way. Not all results are given here.
% is scaled to controls: 0 for no effect and ±100 for the full control effect.

For this experiment, the target named is Cytochrome P450 2D6 (Homo sapiens) (UniProt P10635). As to the kind of experiment: Cytochrome panel assay with activity outcomes. Particulars: recombinant CYP, pro-luciferin dealkylation, luminescence, p450-cyp2d6; series mostly up to 57.1 µM; activity, negative = inhibition: at the top concentration.
Sequence of Cytochrome P450 2D6 (Homo sapiens) (P10635 whole entry, looked up): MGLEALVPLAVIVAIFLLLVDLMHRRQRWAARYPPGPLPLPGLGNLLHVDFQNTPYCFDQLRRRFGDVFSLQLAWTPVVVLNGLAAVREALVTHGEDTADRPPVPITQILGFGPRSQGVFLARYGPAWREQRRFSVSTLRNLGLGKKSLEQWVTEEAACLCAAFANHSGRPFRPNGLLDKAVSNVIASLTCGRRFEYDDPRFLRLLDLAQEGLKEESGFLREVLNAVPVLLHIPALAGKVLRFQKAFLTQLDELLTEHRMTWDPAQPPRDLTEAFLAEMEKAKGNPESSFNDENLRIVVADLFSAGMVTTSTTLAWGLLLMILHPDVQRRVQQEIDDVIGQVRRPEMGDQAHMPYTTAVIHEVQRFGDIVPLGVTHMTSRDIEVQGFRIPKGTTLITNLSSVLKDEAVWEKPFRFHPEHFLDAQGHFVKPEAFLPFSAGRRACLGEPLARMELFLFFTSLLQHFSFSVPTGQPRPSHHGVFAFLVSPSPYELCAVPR
Regarding `CSc1nc(C)c2c(n1)N(c1ccc(C(C)C)cc1)CC2`, the “activity, negative = inhibition” value is -7.45% (inactive). Regarding `CC(=O)Nc1ccc(S(=O)(=O)NCC2CCC(C(=O)N3CCN(c4ccccn4)CC3)CC2)cc1` (stereo not drawn), the “activity, negative = inhibition” value is -15.8% (inactive).

Regarding `Cc1c(NC(=O)CSc2nnc3c4ccccc4n(CCc4ccccc4)c3n2)c(=O)n(-c2ccccc2)n1C`, the “activity, negative = inhibition” value was -25.1% (inactive). Regarding `Cc1ccc2c(C)nc(Nc3nc(CSc4nc5ccccc5[nH]4)cc(=O)[nH]3)nc2c1`, the AC50 was 3.55 µM (active). As to `Cc1cc(C)n(CCCNCC(O)c2ccccc2)n1` (stereo not drawn), the AC50 was 7.08 µM (active). On to `O=c1[nH]c(=O)c2nc3ccccc3nc2[nH]1`, for which the “activity, negative = inhibition” value was 9.16% (inactive).

`O=C(Nc1ccccc1)N1CC2(CCN(C(=O)c3ccco3)CC2)C1`: the “activity, negative = inhibition” value is 14% (inactive). Take `CSC1(SC2=NCCN2)SC2(NCCN2)S1`: the AC50 was 3.98 µM (active). As for `COc1cccc(/C(O)=C2/C(=O)C(=O)N(c3ccccn3)C2c2ccc(OC)c(OC)c2)c1` (stereo not drawn), the “activity, negative = inhibition” value was -0.578% (inactive). For `CCC(C)(C)n1nnnc1C(C(C)C)N(Cc1ccco1)Cc1cc2cc3c(cc2[nH]c1=O)OCO3` (stereo not drawn), the AC50 was 14.1 µM (active). Same read-out and setting: under `COC(=O)N[C@H](c1ccccc1)[C@@]1(C)C[C@@H]1[C@@H](C)C(=O)Nc1ccc2ccccc2c1` stands 0.0316 µM (active).

Regarding `O=C(NCCc1c[nH]c2ccccc12)[C@H]1C[C@@H]1[C@H](NP(=O)(c1ccccc1)c1ccccc1)c1ccccc1`, the “activity, negative = inhibition” value is -6.77% (inactive).

With `Cn1c(=O)c(-c2ccccc2)nc2cnc(N3CCOCC3)nc21`, the “activity, negative = inhibition” value is -3.69% (inactive).

`CCOc1cccc2cc(C(N)=O)c(=NCc3ccccc3)oc12`: the “activity, negative = inhibition” value was -3.81% (inactive). Same read-out and setting: the same measure for `CC(C)NC(=O)N1CCC2(CC1)CCN(C(=O)c1cc(C(F)(F)F)cc(C(F)(F)F)c1)CC2`: 11.8% (inactive). `N[C@H](Cc1ccc(Cl)cc1)C(=O)O`: the “activity, negative = inhibition” value is -8.94% (inactive). As for `O=C(Nc1ccc2c(c1)Cc1ccccc1-2)[C@@H]1[C@H](C(=O)O)[C@]2(Cl)C(Cl)=C(Cl)[C@@]1(Cl)C2(Cl)Cl`, the “activity, negative = inhibition” value is -10.2% [at 11.4 µM] (inactive).

Turning to `CCOC(=O)c1cc2c(=O)n3ccccc3nc2n(CCCOC)c1=NC(=O)C(C)(C)C`, the “activity, negative = inhibition” value was -7.61% (inactive).

Regarding `COc1ccc(CCN(C)CCC(=O)Nc2c(C)cc(C)cc2C)cc1OC`, the “activity, negative = inhibition” value was -65.7% (inactive).

On to `C/C(CCN1CCc2nc(-c3ccccc3)c(-c3ccccc3)cc2C1)=N\OC[C@@H](O)[C@@H]1O[C@@H]2OC(C)(C)O[C@@H]2[C@H]1O`, for which the “activity, negative = inhibition” value is 12.8% [at 11.4 µM] (inactive). Still for that read-out and setting: under `CC(C)=CCC/C(C)=C/CO/N=C1/C[C@@H](O)[C@@H](O)[C@@H]2[C@@H]3C(=O)N(C[C@@H]4CCCO4)C(=O)[C@H]3CC[C@H]12` stands -9.15% [at 11.4 µM] (inactive); under `CCCCCSc1nncc(=O)[nH]1`, -0.262% (inactive). For `O=S(Cc1ccccc1)CC(O)(c1ccccc1)c1ccccc1` (stereo not drawn), the AC50 was 2.24 µM (active). On to `CN1CCN(c2ncc3ncc(=O)n(C[C@H]4CCCO4)c3n2)CC1`, for which the “activity, negative = inhibition” value was 3.47% (inactive). As for `O=C(Oc1ccccc1)N1CCC2(CC1)CCN(c1ncccn1)CC2`, the “activity, negative = inhibition” value is -7.02% (inactive).

Turning to `CN1CCN(c2ncc3nc(-c4cccc(C#N)c4)c(=O)n(CCC#N)c3n2)CC1`, the “activity, negative = inhibition” value was 2.23% (inactive).

Consider `S=c1[nH]c2cc(Cl)ccc2s1`, for which the “activity, negative = inhibition” value was -23.7% (inactive).

Consider `O=C(CSc1ccccc1C(=O)O)NCc1ccco1`, for which the “activity, negative = inhibition” value was 32.7% (inactive). Turning to `CCCCOc1ccc(C(=O)CCN2CCCCC2)cc1`, the concentration at half-maximal activity (AC50) is 5.01 µM (active). Consider `COc1ccccc1CCn1c(=O)c(-c2ccc(Cl)cc2)nc2cncnc21`, for which the “activity, negative = inhibition” value is -8.73% (inactive). Take `O=C(NC(NC(=S)Nc1cc(Cl)ccc1Cl)C(Cl)(Cl)Cl)c1ccco1` (stereo not drawn): the AC50 is 11.2 µM (active). For `O=C(CCN1C(=O)C2C3C=CC(C3)C2C1=O)Nc1c(F)cccc1F` (stereo not drawn), the “activity, negative = inhibition” value was -4.03% (inactive).

Turning to `FC(F)(F)c1ccc(/C=N/N2CCN(Cc3cccc4ccccc34)CC2)cc1`, the “activity, negative = inhibition” value is -19.8% (inactive). On the same count and under the same terms, the same measure for `Nc1ncnc2nc(N3CCN(CCO)CC3)[nH]c12`: 6.88% [at 11.4 µM] (inactive). Regarding `CSc1nc(N)nc(-c2cccs2)c1C#N`, the “activity, negative = inhibition” value was -25.1% (inactive). Consider `COc1ccc(CNc2ccnc(-c3ccc(N(C)C)cc3)n2)c(OC)c1`, for which the AC50 (commonly the midpoint of the concentration-response curve, whichever way the signal moves) was 12.6 µM (active). For `c1ccc(-c2nc3ccccn3c2NCc2ccc3c(c2)OCO3)cc1`, the AC50 is 3.98 µM (active). As to `CC(C)[C@H](Sc1nc(N)nc2nc[nH]c12)C(=O)O`, the activity, negative = inhibition is 2.46% [at 11.4 µM] (inactive). Still for that read-out and setting: the same measure for `O=c1ccc(-c2ccccc2)n[nH]1`: 2.58% [at 11.4 µM] (inactive); for `O=C(N/N=C1/C[C@@H](O)[C@@H](O)[C@@H]2[C@@H]3C(=O)N(Cc4ccc5c(c4)OCO5)C(=O)[C@H]3CC[C@H]12)OCc1ccccc1`: -16.9% [at 11.4 µM] (inactive). Same read-out and setting: under `Clc1ccc(CSc2ncnc3c2ncn3[C@@H]2CCCCO2)cc1` stands -9.38% [at 11.4 µM] (inactive); under `N#Cc1cccc(NC(=O)N2CC3(CCN(C(=O)c4cnccn4)CC3)C2)c1`, -5.46% (inactive); under `CC(C)(C)c1cccc(Oc2nn[nH]n2)c1`, 7.78% (inactive). Still for that read-out and setting: under `CCOC(=O)c1c(C)nc2sc3c(=O)n(-c4ccc(OC)cc4)nnc3c2c1-c1ccc(OC)cc1` stands -1.38% (inactive); under `CC(=O)Nc1ccc(NC(=O)CC2Nc3cccc4cccc(c34)NC2=O)cc1` (stereo not drawn), -14.1% (inactive). Regarding `O=C(c1ccccc1)c1ccc(OCCn2cnc3ccccc3c2=O)cc1`, the “activity, negative = inhibition” value was -15.1% (inactive).

As for `C/C(CC(=O)Nc1cc(C)ccn1)=N\NC(=O)COc1cccc(C)c1`, the “activity, negative = inhibition” value was -12.1% (inactive). As to `CC(C)(C)c1ccc(C(=O)Nc2ccc(NC(=O)c3ccco3)cc2)cc1`, the “activity, negative = inhibition” value was -9.98% (inactive). `CCCN(CCC)CCCNS(=O)(=O)c1cc(Br)cc2c1N(C(C)=O)CC2`: the “activity, negative = inhibition” value was -20.5% (inactive). Still for that read-out and setting: the same measure for `O=C(C1CCN(S(=O)(=O)c2cccc3cccnc23)CC1)N1CCN(c2ccccn2)CC1`: -15.2% (inactive). On to `c1ccc2c[n+](Cc3ccnc4ccccc34)ccc2c1`, for which the AC50 was 3.16 µM (active).

As to `Cn1c(=O)n(-c2ccc(Cl)cc2)c(=O)c2c3c(sc21)COC(C)(C)C3`, the “activity, negative = inhibition” value was 7.91% (inactive). Take `CCCCOc1ccccc1C1CC(=O)NC2=C1C(=O)CCC2` (stereo not drawn): the “activity, negative = inhibition” value is -1.31% (inactive).

The record behind these values is PubChem BioAssay AID1851 (National Center for Advancing Translational Sciences (NCATS), 2009).
